Compounds with a hit are over-represented: about 3.2% of the library has one in this group of screens.
PLK1 PBD inh: PLK1 (human) polo-box domain binding inhibition; P53350; Plk1 PBD binding of FITC phosphopeptide, fluorescence polarization; Potency, µM, actives largely listed as inhibitors; 360,000 tested, 2.8% active; AID 720504; further: series mostly up to about 57 µM; nearly all actives have a fitted effect of over 65% in size
USP2a block: inhibitors of human ubiquitin-specific protease USP2a; AID 463254; O75604; Potency, µM (titrated, usually from 38.3 µM), actives largely listed as inhibitors; USP2 core, Ub-CHOP2 coupled fluorogenic reporter, 485/531; 330,000 tested, 0.01% active
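Deubiquitinase activity read as fluorescence (485/531 nm) after Ub-CHOP2 cleavage activates the enterokinase reporter on its substrate; USP2 core 10nM, Ub-CHOP2 and substrate 25nM each, 30min compound preincubation then 60min RT; data normalized to NEM, curves fitted.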
VDR inhibitor: blocks the human vitamin D receptor; VDR-SRC2-3 peptide fluorescence polarization, 2 h; Potency, µM, usual class: inhibitors; 400,000 tested, 0.93% active; AID 504847
Target sequence (P11473 whole entry, looked up): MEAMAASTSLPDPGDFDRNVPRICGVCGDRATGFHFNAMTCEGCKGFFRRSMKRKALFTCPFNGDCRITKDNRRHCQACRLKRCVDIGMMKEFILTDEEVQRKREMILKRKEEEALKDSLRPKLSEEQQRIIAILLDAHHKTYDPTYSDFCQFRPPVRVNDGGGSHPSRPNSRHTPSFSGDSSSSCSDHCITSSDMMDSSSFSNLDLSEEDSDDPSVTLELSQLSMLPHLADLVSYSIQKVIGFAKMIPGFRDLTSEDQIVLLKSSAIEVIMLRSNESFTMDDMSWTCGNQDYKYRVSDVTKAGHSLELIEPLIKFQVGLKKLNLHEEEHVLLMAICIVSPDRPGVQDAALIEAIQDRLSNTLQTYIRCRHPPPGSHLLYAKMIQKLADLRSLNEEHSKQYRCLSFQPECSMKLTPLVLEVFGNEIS
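Compounds are added to VDR with labelled SRC2-3 coactivator peptide and held 2 h at room temperature. Inhibition of the VDR–peptide interaction is then read as a change in fluorescence polarization.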
USP1-UAF1 inh: inhibitors of human USP1/UAF1 deubiquitinase | 390,000 tested, 0.23% active | AID 743255 | O94782 | Potency, µM (top dose mostly 57.1 µM), usual class: inhibitors | recombinant USP1/UAF1, Ub-Rhodamine cleavage fluorescence; further: nearly all actives have a fitted effect of over 60% in size
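High-throughput fluorogenic screen: 1nM USP1/UAF1 complex, Ub-Rho substrate 150nM final, 50mM HEPES pH 7.8 with 0.5mM EDTA, 0.1 mg/ml BSA, 1mM TCEP and 0.01% Tween-20.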
FBPA coupling cs: coupling enzyme interference in Giardia aldolase counter-screen; coupling enzyme system counterscreen, AmpLite Red fluorescence; activity change, negative = inhibition, % at 58.2 µM, hits read low; 290,000 tested, 0.67% active; in the data active means activity change below about -30%
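Activity here indicates interference with the coupling reaction, not aldolase inhibition. Compounds at 57.5 uM final met coupling enzymes for 10 min at RT; substrate and AmpLite Red detection followed, with a 525/598 nm fluorescence read after 20 min.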
GALK inhibitor: inhibitors of human galactokinase; Potency, µM (series often up to 57.5 µM), usual class: inhibitors; 270,000 tested, 0.007% active; P51570; Purified GALK, Kinase-Glo residual ATP luminescence
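Luminescence from leftover ATP (Ultra-Glo luciferase/luciferin) served as read-out after a 1 h room-temperature reaction of 5 nM GALK with 35 uM ATP and 100 uM galactose.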
Large screens that a line does not name were inactive; ! = not active in a repeat. Unless noted, the call rests on the fitted dose curve; in most records, active means well fitted curve in the direction sought with a large enough effect; inconclusive means small, poorly fitted or top-dose-only effect, or another doubt; inactive means no such curve, though single readings can be large; an effect the other way counts as inactive or inconclusive.

Cc1c2ccncc2c(C)c2c1[nH]c1ccccc12	FBPA coupling cs -30.3!
CC(C)CCNC(=O)c1c(N)n(CC2CCCO2)c2nc3ccccc3nc12 (centres undefined)	USP1-UAF1 inh inconclusive, FBPA coupling cs -42.5
Cc1ccc(/C=C2/C(=O)NC(=O)N(C)C2=O)cc1	PLK1 PBD inh 10.6µM
CCN(CC)C(=O)c1ccc(NC(=O)c2ccc(N3CCCC3=O)cc2)cc1	none (no result: FBPA coupling cs, GALK inhibitor)
COc1cc(C=C2C(=O)NC(=O)NC2=O)ccc1O	PLK1 PBD inh 21.2µM
Oc1cc[c]([Hg][Cl])cc1	VDR inhibitor 3.98µM (no result: PLK1 PBD inh, USP2a block, USP1-UAF1 inh, FBPA coupling cs, GALK inhibitor)
O=C(Nc1ccc(F)cc1)Oc1ccc[nH]c1=O	PLK1 PBD inh inconclusive, USP1-UAF1 inh inconclusive
CCOC(=O)c1cc(C)sc1/N=C/C1C(=O)NC(=S)NC1=O	PLK1 PBD inh 5.32µM, VDR inhibitor inconclusive
CCOC(=S)SSC(=S)OCC	VDR inhibitor 50.1µM (no result: PLK1 PBD inh, USP2a block, USP1-UAF1 inh, FBPA coupling cs, GALK inhibitor)
CN1C2CCC1CC(OC(=O)c1ccc(Cl)cc1)C2 (centres undefined)	PLK1 PBD inh 26.7µM
NC(=NCCCC(N)C(=O)O)N[N+](=O)[O-] (centres undefined)	none (no result: PLK1 PBD inh, USP2a block, VDR inhibitor, USP1-UAF1 inh, GALK inhibitor)
CCN(CC)C(=O)c1ccc(NC(=O)Cn2nc(C)c3ccccc3c2=O)cc1	none
O=c1[nH]c(=O)n(-c2ccccc2F)c(O)c1/C=C1\C=Nc2ccccc21	PLK1 PBD inh 4.23µM, USP1-UAF1 inh inconclusive
Cc1cc(/C=C2/C(=O)NC(=O)N(C)C2=O)c(C)n1-c1ccccc1	none
CC(C)c1cc2c(c(O)c1O)[C@]1(C(=O)O)CCCC(C)(C)C1CC2 (some centres undefined)	VDR inhibitor 44.7µM (no result: PLK1 PBD inh, USP2a block, USP1-UAF1 inh, GALK inhibitor)
CCn1cc(/C=c2/sc3n(c2=O)C2c4ccccc4OC(C)(N=3)C2C(=O)OC)c(C)n1 (centres undefined)	none
CN1C(=O)C(=Cc2ccc(N3CCOCC3)o2)C(=O)N(C)C1=O	USP1-UAF1 inh inconclusive
C[C@H](CO)N1C[C@H](C)[C@@H](CN(C)C(=O)NC2CCCCC2)Oc2c(cccc2N(C)C)C1=O	USP1-UAF1 inh inconclusive (no result: FBPA coupling cs, GALK inhibitor)
CCCC(C)C1(CC)C(=O)NC(=Nc2ccccc2OC)NC1=O (centres undefined)	none
O=c1[nH]c(=O)n(Cc2ccccc2)c(O)c1/C=C1\C=Nc2ccccc21	PLK1 PBD inh inconclusive, USP1-UAF1 inh inconclusive
Cn1c(O)c(C=NCCc2c[nH]c3ccccc23)c(=O)n(C)c1=O	none
Cc1cc(C(=O)CS(=O)c2ccc(F)cc2)cc(C)c1OC(=O)N(C)C (centres undefined)	PLK1 PBD inh 11.9µM
CCC(C)NC(=O)c1c(N)n(Cc2ccc3c(c2)OCO3)c2nc3ccccc3nc12 (centres undefined)	FBPA coupling cs -37.3
COc1cc2c(cc1O)[C@@H]1Cc3ccc(OC)c(O)c3CN1CC2	USP1-UAF1 inh 14.1µM (no result: FBPA coupling cs, GALK inhibitor)
O=c1[nH]c(=O)n(CC2CCCO2)c(O)c1/C=C1\C=Nc2ccccc21 (centres undefined)	PLK1 PBD inh 26.7µM
CN1C(=O)NC(=O)/C(=C\c2ccc([N+](=O)[O-])o2)C1=O	PLK1 PBD inh 2.67µM, VDR inhibitor inconclusive, USP1-UAF1 inh inconclusive
CN1C(=O)C(=Cc2ccc(N3CCCCCC3)o2)C(=O)N(C)C1=S	USP1-UAF1 inh 25.1µM
CCN(CC)C(=O)c1ccc(NC(=O)c2ccc(-c3nn(C)c(=O)c4ccccc34)cc2)cc1	PLK1 PBD inh 29.9µM
Cc1cc2c(C(F)(F)F)cc(=O)oc2c2c1NCCC2	USP1-UAF1 inh inconclusive
C=C1[C@@H]2C[C@]3(C(CC2=O)[C@]24C5C[C@H]3[C@H]2N(CC)C[C@]5(C)CC[C@@H]4O)[C@@H]1O (some centres undefined)	none (no result: PLK1 PBD inh, USP2a block, USP1-UAF1 inh, GALK inhibitor)
COCc1cc(C)c(C#N)c(=S)[nH]1	PLK1 PBD inh 26.7µM
N#CC1=C(N)Oc2c(c(=O)oc3ccccc23)C1c1ccc([N+](=O)[O-])o1 (centres undefined)	PLK1 PBD inh 21.2µM, VDR inhibitor inconclusive, USP1-UAF1 inh inconclusive
COc1ccc(NC(=O)CCc2nc(C3=CCN(Cc4cccc(C)c4)CC3)no2)c(OC)c1	none (no result: PLK1 PBD inh, USP2a block, FBPA coupling cs, GALK inhibitor)
CN1C(=O)NC(=O)/C(=C/c2ccc(C(=O)O)cc2)C1=O	PLK1 PBD inh 11.9µM, VDR inhibitor inconclusive
CCCCn1c(N)c(C(=O)NCCN2CCOCC2)c2nc3ccccc3nc21	none

Bioassay records: PubChem BioAssay, National Center for Advancing Translational Sciences (NCATS)
